The sample as a whole holds a higher share of hits than the screen did.
KDM5B inh: Primary screen for KDM5B Histone Demethylases FDH-coupled qHTS; KDM5B demethylase, FDH-coupled NADH fluorescence (FDH is formaldehyde dehydrogenase); Potency, µM (titrated, usually from 57.7 µM), usual class: inhibitors; hit rate 2.6% among 220,000; AID 1347165, 2019; active = well fitted inhibition curve with a large enough effect; note: 0% is about no effect; nearly all actives have a fitted effect of over 70% in size
Target sequence (Q9UGL1 whole entry, looked up): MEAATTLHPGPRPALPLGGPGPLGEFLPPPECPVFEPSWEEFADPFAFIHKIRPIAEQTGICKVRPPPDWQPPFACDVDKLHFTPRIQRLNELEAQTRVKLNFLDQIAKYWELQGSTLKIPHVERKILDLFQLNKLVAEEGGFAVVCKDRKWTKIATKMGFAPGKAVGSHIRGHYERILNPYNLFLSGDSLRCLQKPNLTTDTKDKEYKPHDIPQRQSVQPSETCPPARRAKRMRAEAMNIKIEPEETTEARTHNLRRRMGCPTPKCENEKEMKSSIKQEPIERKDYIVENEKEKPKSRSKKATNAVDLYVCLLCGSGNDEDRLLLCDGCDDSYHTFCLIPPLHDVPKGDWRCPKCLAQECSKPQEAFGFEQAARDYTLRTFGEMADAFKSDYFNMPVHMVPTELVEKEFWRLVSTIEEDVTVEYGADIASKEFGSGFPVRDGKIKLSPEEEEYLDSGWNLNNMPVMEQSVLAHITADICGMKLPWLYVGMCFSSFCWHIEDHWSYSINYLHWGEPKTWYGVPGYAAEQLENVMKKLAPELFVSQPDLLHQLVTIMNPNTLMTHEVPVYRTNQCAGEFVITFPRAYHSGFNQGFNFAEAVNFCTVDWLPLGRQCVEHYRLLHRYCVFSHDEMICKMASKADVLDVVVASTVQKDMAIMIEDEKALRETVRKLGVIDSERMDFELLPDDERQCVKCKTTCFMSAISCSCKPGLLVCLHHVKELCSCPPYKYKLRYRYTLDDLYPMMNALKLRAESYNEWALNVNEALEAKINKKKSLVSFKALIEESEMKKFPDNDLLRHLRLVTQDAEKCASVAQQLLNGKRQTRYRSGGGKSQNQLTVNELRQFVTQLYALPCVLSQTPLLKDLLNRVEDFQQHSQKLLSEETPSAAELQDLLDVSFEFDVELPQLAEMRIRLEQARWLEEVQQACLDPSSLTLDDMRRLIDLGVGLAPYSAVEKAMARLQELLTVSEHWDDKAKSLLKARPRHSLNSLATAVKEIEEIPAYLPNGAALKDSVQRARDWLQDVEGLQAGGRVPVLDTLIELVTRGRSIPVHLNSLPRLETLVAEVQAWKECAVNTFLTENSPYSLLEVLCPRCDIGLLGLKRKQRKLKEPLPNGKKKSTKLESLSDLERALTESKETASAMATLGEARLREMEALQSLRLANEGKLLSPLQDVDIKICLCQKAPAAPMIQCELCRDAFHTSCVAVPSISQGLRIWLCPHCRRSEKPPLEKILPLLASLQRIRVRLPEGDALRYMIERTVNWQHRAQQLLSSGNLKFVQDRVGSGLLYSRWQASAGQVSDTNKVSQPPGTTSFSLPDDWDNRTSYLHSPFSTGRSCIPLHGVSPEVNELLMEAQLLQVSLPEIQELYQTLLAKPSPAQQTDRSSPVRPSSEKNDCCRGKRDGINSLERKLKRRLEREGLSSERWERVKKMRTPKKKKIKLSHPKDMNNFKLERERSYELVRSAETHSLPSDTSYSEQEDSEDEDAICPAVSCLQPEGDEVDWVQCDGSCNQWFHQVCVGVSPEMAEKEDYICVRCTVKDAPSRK
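Compound dilutions met 200 nM (final) KDM5BΔAP for 10 min at room temperature before substrate addition. The substrate mix held 12.5 µM H3K4me3 with cofactors 25 µM α-ketoglutarate and 50 µM Fe²⁺. NADH signal gain over 30 min defined activity.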
An asterisk follows results filed as active; i = inactive; ! = not confirmed by another sample. Potency is the fitted concentration of half-maximal effect.

SMILES | KDM5B inh
Cc1ccc(NC(=O)COC(=O)c2ccc3ccccc3n2)c(C)c1 | i
O=S(=O)(N[C@H]1CO[C@H]2[C@@H]1OC[C@@H]2Nc1nccc(-c2cccs2)n1)c1cccs1 | 22.4µM*
N#Cc1ccc(CN2C[C@@H]3C[C@H]2C(=O)N(Cc2ccccc2)c2ccccc2O3)cc1 | 28.2µM*
CCc1nn2c(-c3ccccc3OC)ccnc2c1-c1ccc(F)cc1 | i
O=C(Nc1cc(-c2ccc(Br)cc2)no1)c1ccco1 | i
Cc1nnsc1C(=O)N[C@H]1CCN(C(=O)CSCC(=O)O)[C@H](C(=O)N[C@H](Cc2ccccc2)C(N)=O)C1 | i
Cc1ccc2c(c1)N1C(=O)OC[C@@H]1CCN(Cc1cccnc1)C2 | i
CC/C=C(/C)C(=O)NCc1cccc(CN2CCOC(C)C2)c1 (stereo not given) | i
CC(NCc1ccccc1)C(=O)C12CC3CC(CC(C3)C1)C2 (stereo not given) | i
Cc1ccc(CNC(=O)c2ccc(C(F)(F)F)cc2)cc1 | i
Cc1cc(C)cc(NC(=S)NCCO)c1 | i
Cc1cc(C)c(S(=O)(=O)NCCO)cc1C | i
CCc1noc(-c2cccn3c(CNC(=O)Cc4ccc(Cl)cc4)nnc23)n1 | 25.1µM*
CCc1cnc(N)nc1N1CCN(c2cnccn2)CC1 | i
CCC(=O)Oc1ccc2c(=O)c(-c3nc4ccccc4s3)c(C)oc2c1 | i
COC(=O)c1c(NC(=O)CN2CCN(C(=O)C3CCCO3)CC2)sc2c1CCC2 (stereo not given) | i
COCc1nnc(NC(=O)CN2CCN(c3nccnc3C#N)CC2)s1 | i
COc1cccc(Nc2ncc3c(n2)C(C)(C(=O)NCc2cccnc2)CC3)c1 (stereo not given) | i
CCN1CCCN(C(=O)CCC2CCCC2)CC12CCOCC2 | i
O=C(CCc1nc2ccc(Cl)cc2[nH]1)N1CCCC(Cc2nc(C3CCOCC3)no2)C1 (stereo not given) | i
O=C(c1ccc(Cl)nc1)N1CCC(N2CCCCCC2=O)CC1 | i
O=C(COc1ccc(-n2cnnn2)cc1)N1CCN(S(=O)(=O)c2ccc3ccccc3c2)CC1 | i
COc1ccc(C(CC(=O)N(C)C)c2ccccc2)cc1 (stereo not given) | i
CCOc1ccc(C(=O)N[C@H]2CC[C@H]2NC2CCOCC2)cc1Cl | i
O=C1CCN(Cc2ccc3c(c2)CCO3)CCCCCCN1 | i
SMILES | KDM5B inh
CCOCCCNC(=S)NC1CC1 | i
COc1ccccc1C(=O)N1CCCC2(C1)NC(=O)c1ccccc1O2 (stereo not given) | i
COc1ccc(OCC(=O)NCc2nc(-c3ccc(OC)cc3)no2)cc1 | i
O=C1CCN(S(=O)(=O)c2ccccc2)CCCN(C(=O)c2ccncc2)CCN1 | i
Cc1ccccc1-c1onc(C)c1C(=O)NCc1ccc(Cl)cc1 | i
CNC(=O)c1cc(-c2ccccc2F)cc2c1OCCN2Cc1cccnc1 | 39.8µM*
CCc1ccc(CNC(=O)c2cc3c(N4CCSCC4)nc(C)cn3n2)cc1 | 31.6µM*
CCNC(=O)N[C@H]1CO[C@H]2[C@@H]1OC[C@@H]2Nc1nccc(-c2ccc(-c3ccccc3)cc2)n1 | i
c1ccc(-c2nc3ncccc3[nH]2)cc1 | 31.6µM*!
COc1cc(OC)cc(C(=O)N2CCC(Cc3nc(-c4ccc(F)cc4)no3)CC2)c1 | i
COc1ccc(NC(=O)O[C@@H]2CO[C@H]3[C@@H]2OC[C@@H]3Nc2nccc(-c3cccs3)n2)cc1 | i
CNC(=O)c1sc2ncccc2c1-n1cccc1 | i
COc1cccc(N2CCN(C(=O)c3cc4cc(Cl)ccc4[nH]3)CC2)c1 | i
CC(SCc1ccccc1)C(=O)NCc1ccco1 (stereo not given) | i
O=C(c1nc(-c2cccnc2)no1)N1CCN(c2ccc(Cl)cc2)CC1 | i
COc1ccc(-c2nonc2NC(=O)c2ccc(OCC(C)C)cc2)cc1OC | i
CC1CCCN(c2ncnc3c2CN(c2ccc(Cl)cc2)C(=O)CN3C)C1 (stereo not given) | i
CSc1ccc(C2c3c(-c4ccccc4O)n[nH]c3C(=O)N2CCO)cc1 (stereo not given) | i
COCCNc1nc2cc(C(=O)N3CC[C@H](CO)[C@@H](O)C3)ccc2n1C | 28.2µM*
Cc1cnc(C2CCN(C(=O)OC(C)(C)C)CC2)[nH]1 | i
CCCc1nc(SC)ncc1C(=O)NCc1ccc(C)cc1 | i
Cc1cc2c(-c3cccc(CO)c3)nc(-c3c(C)noc3C)cc2[nH]1 | i
CCC(=O)Nc1cccc(-c2nc3cc(Cl)cc(Cl)c3o2)c1 | i
CC(C)c1ccc(CC(=O)N2CCCc3ncc(C(=O)Nc4cccc(Cl)c4)cc32)cc1 | 28.2µM*
COc1ccc(-c2ccc3nnc(CNC(=O)c4ccc(F)c(Cl)c4)n3n2)cc1 | 28.2µM*
Cc1ccc(Nc2nc(-c3cccc([N+](=O)[O-])c3)cs2)cc1C | i

Screening data deposited in PubChem by National Center for Advancing Translational Sciences (NCATS).
